A selection: hits, their analogues and other compounds. The true share with any hit is near 1.1%.
NR5A2 inv ag: NR5A2 inverse agonism in reporter assay; O00482; HEK293T StAR-luciferase reporter, LRH-1 transfected, 24 h; inhibition, % at 3.6 µM; 360,000 compounds, 0.13% hits; AID 602396;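 active = inhibition above the mean inhibition of all tested compounds plus 3 SD, cut at about 73% in these data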;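 also: 0% = DMSO wells and 100% = reporter-only cells lacking LRH-1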
NCOA3 inh: human NCOA3 inhibition | Q9Y6Q9 | HEK293 GAL4-SRC3 luciferase reporter, luminescence | inhibition, % at 3.6 µM | 360,000 compounds, 0.17% hits | AID 588352;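 active = inhibition above a per-campaign cutoff, the mean of all compounds plus 3 SD, cut at about 60% in these data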;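 also: 0% = DMSO-treated cells and 100% = gossypol-treated cells at 36 µM; higher means less SRC3-driven luciferase light from the GAL4 reporter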
SRC2 inh: inhibits human steroid receptor coactivator 2. HEK293 GAL4-SRC2 luciferase reporter, luminescence. inhibition, % at 9 µM. 370,000 compounds, 0.17% hits;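 active = inhibition above the mean inhibition of all tested compounds plus 3 SD, set per campaign, cut at about 52% in these data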;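 also: 0% = DMSO treated cells and 100% = cells given Gossypol at 36 µM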
GalR3 antagonist: antagonists of human GalR3; O60755; HEK293 GalR3-CNG cAMP membrane potential fluorescence; galR3 body fused to GalR1 C-terminus; inhibition, % at 3 µM; 360,000 compounds, 0.44% hits;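 active = inhibition above the screen-wide average plus 3 SD, cut at about 13% in these data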;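 also: forskolin and galanin both at EC90 stimulate the cells; cAMP rise reported by CNG channel membrane potential dye signal; 0% = forskolin plus galanin with DMSO and 100% = forskolin alone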
Target sequence (O60755 1-299 limits assumed): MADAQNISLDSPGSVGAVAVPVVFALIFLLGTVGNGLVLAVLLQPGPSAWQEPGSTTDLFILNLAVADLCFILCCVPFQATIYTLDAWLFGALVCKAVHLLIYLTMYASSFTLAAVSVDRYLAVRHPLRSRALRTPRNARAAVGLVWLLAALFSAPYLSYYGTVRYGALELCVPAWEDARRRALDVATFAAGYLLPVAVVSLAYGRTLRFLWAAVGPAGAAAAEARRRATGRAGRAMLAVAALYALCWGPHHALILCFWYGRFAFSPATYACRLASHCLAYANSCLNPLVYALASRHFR
SRC1 inh: inhibits human SRC1 coactivator. Q15788. HEK293 GAL4-SRC1 luciferase reporter, luminescence. inhibition, % at 3.6 µM. 360,000 compounds, 0.12% hits. AID 588354;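 active = inhibition above the campaign mean plus 3 SD, with each screening campaign given its own cutoff, cut at about 60% in these data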;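 also: 0% = DMSO treated cells and 100% = gossypol at 36 µM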
NR2F2 inh: inhibitors of human COUP-TFII (NR2F2); P24468; HEK293T NGFI-A luciferase reporter, luminescence; inhibition, % at 8.6 µM; 370,000 compounds, 0.7% hits; AID 686940;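 active = inhibition above a per-plate cutoff, mean inhibition of test wells between control levels plus 3 SD, cut at about 38% in these data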;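 also: cells cotransfected with COUP-TFII expression vector driving the NGFI-A reporter; 0% = median of COUP-TF2 test wells and 100% = reporter-only cells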
Target sequence (P24468 whole entry, looked up): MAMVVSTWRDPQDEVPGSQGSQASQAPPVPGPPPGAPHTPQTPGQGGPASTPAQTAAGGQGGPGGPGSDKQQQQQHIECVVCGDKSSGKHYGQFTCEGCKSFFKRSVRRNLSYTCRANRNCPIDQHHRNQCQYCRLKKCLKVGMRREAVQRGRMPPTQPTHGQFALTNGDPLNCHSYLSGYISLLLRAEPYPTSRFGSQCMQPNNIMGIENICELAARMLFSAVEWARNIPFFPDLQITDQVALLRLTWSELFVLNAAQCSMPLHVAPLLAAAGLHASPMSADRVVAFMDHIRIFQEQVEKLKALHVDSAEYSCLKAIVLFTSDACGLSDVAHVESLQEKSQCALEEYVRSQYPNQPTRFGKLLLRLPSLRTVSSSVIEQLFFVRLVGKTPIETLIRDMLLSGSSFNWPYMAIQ
Gal4-VP16 ctr: inhibits VP16 reporter, flagging COUP-TFII antagonist hits; 2,500 compounds, 25% hits; HEK293 Gal4-VP16 luciferase reporter, luminescence; AID 687007; shares compounds with NR2F2 inh; inhibition, % at 8.5 µM; in the data active = inhibition above about 13%
COUP-TFII conf: confirmation of human COUP-TFII (NR2F2) inhibitors; shares compounds with NR2F2 inh; HEK293 NGFI-A luciferase reporter, luminescence; inhibition, % at 8.5 µM; 2,500 compounds, 45% hits;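 active = mean inhibition over three repeats above a set limit taken from the earlier primary screen, cut at about 38% in these data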;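 also: 100% = cells given the luciferase reporter alone without the COUP-TF2 vector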
Numbers without * were called inactive; x = no result shown; ! = not confirmed by another sample.

SMILES	NR5A2 inv ag	NCOA3 inh	SRC2 inh	GalR3 antagonist	SRC1 inh	NR2F2 inh	Gal4-VP16 ctr	COUP-TFII conf
COc1cc(CC(=O)Nc2cccc(S(=O)(=O)N(C)c3ccccc3)c2)cc(OC)c1OC	20.0	28.3	8.0	-1.6	-1.3	39.3*	7.1	20.1
CCCCOCCCNC(=O)C[C@@H]1C(=O)N(CCc2ccc(Cl)cc2)C2=CCCCC[C@]21C(=O)OC	x	x	9.3	x	x	9.3	x	x
COc1ccc(CC(=O)Nc2cccc(-c3nnc(-c4cccc(C)c4)o3)c2)cc1OC	-6.7	-6.6	13.9	3.0	-4.0	53.3*	-20.0	10.9
CC(C)Oc1ccc(-c2csc(N3CCC(C(N)=O)CC3)n2)cc1	x	x	x	x	x	-10.5	x	x
C#CC[N+](C)(C)CCCCCCCCCC	26.1	40.8	33.0	-2.1	40.9	46.7*	-2.3	17.9
Cc1nn(-c2ccccc2Cl)c(Cl)c1/C=N/Nc1nc2ccccc2s1	41.5	78.7*	81.4*	-1.7	66.8*	85.6*	88.1*	102.2*
Cn1c(=O)n(C)c2cc([N+](=O)[O-])c(N3CCN(C(=O)c4ccccc4Cl)CC3)cc21	24.2	25.6	13.8	-11.8	17.0	45.2*	-7.8	15.2
CC1(C)N=C(N)N=C(N)N1c1ccc(CCCCc2ccccc2)cc1	80.1*	46.3	50.6	100.6*	37.7	70.0*	28.1*	62.4*
COc1ccc(CNC(=O)c2cccc(S(=O)(=O)N3CCCCC3)c2)cc1OC	29.0	5.9	13.4	5.8	24.6	64.3*	3.2	44.6*
COc1ccccc1NC(=O)c1cccc(S(=O)(=O)N2CCN(c3ccccc3)CC2)c1	4.7	-43.2	16.0	2.0	5.0	42.1*	-5.2	5.6
COCCn1c(C)cc(C(=O)COC(=O)c2ccccc2Br)c1C	77.8*	80.8*	74.4*	5.7	80.7*	87.4*	72.3*	95.2*
Cc1ccc(C)c(NC(=O)C2CCCN2S(=O)(=O)c2cccnc2)c1 (stereo not drawn)	x	x	16.2	x	x	7.9	x	x
CC(C)CCNc1nc(N)c([N+](=O)[O-])c(N2CCCCCC2)n1	-5.5	29.5	18.6	-10.2	13.4	40.9*	-2.6	27.8
N#Cc1ccccc1COc1ccc(/C=C/C(=O)O)cc1	27.4	14.4	69.1*	-3.7	5.4	68.2*	62.9*	50.6*
CCOc1ccc(NC(=O)N2CCN(c3nc4ccccc4s3)CC2)cc1	-28.4	7.4	9.1	-6.9	14.6	16.9	x	x
C#CC1(O)C2C=C(OC)C(=O)C1C(c1ccccc1)C2C (stereo not drawn)	x	x	-35.6	x	x	-13.0	x	x
O=C1C[C@H](c2ccc3ccccc3c2)N=C2N1/C(=C\c1ccccc1)[C@@H](c1ccccc1C(F)(F)F)N2Cc1ccc2c(c1)OCO2	x	x	x	x	x	23.5	x	x
CCCCCc1ccc(OCCCC[n+]2cccc(C)c2)c(CCCCC)c1	58.3	51.5	3.8	-4.5	14.6	57.4*	8.2	27.8
COc1cc(/C=N/n2c(-c3ccc4c(c3)NC(=O)CO4)csc2=Nc2cccc(C)c2)ccc1O	-6.5	0.0	2.0	-0.6	-8.8	-17.3	x	x
O=C(Nc1cc(Sc2nc3ccccc3s2)cc([N+](=O)[O-])c1)c1ccccc1	11.2	-2.3	24.0	-0.2	-11.8	5.0	x	x
O=C(Nc1nc(-c2ccc(S(=O)(=O)N3CCCCCC3)cc2)cs1)c1ccccc1	10.8	28.6	16.0	-4.7	26.2	54.5*	4.1	33.6
Cc1ccc(C#CC[N+]2(CC#Cc3ccc(C)cc3)CCCCC2)cc1	59.2	26.3	23.9	-2.9	35.5	44.8*	13.1*	35.6
CC(=O)C1=C(C)N(Cc2ccc(Br)cc2)C(=S)NC1c1ccc(F)cc1 (stereo not drawn)	x	x	23.9	-6.4	x	-4.7	x	x
O=C(c1ccc(S(=O)(=O)Cc2ccccc2F)c([N+](=O)[O-])c1)N1CCCC1	-2.7	19.6	-0.5	-1.7	-8.7	-2.0	x	x
CCSc1nc2ccccc2n1C(=O)/C=C/c1ccc(OC)c(OC)c1	-3.7	23.6	32.5	-1.8	-5.4	57.5*	12.5	66.7*
SMILES	NR5A2 inv ag	NCOA3 inh	SRC2 inh	GalR3 antagonist	SRC1 inh	NR2F2 inh	Gal4-VP16 ctr	COUP-TFII conf
Cc1nc(NCc2ccc(S(N)(=O)=O)cc2)c2c(C)c(C)sc2n1	14.9	-6.3	1.0	-5.9	-6.0	6.4	x	x
COC(=O)c1cc(C2(c3c[nH]c4ccccc34)CCN(C(=O)OC(C)(C)C)CC2)n2ccccc12	x	x	4.8	x	x	-0.3	x	x
COc1ccccc1NS(=O)(=O)c1cccc(-n2c(O)c(C=Nc3ccccc3C(=O)O)c3ccccc3c2=O)c1	17.3	29.1	3.3	-6.5	11.0	39.2*	-8.5	45.5*
CCCCCCCC/C=C\CCCCCCCC(=O)NCCO	19.4	22.8	11.6	-1.8	3.0	13.3	x	x
CCOC(=O)[C@@]12CCC3=C1N(CCC3)C(=O)[C@H](CC(=O)NCCCOC)C2	x	x	9.1	x	x	-1.0	x	x
O=C(Nc1ccc(Oc2cccnc2)cc1)C1CCN(Cc2cc(Cl)ccc2O)CC1	30.5	26.0	19.1	4.2	16.5	61.5*	7.9	48.2*
CCN(c1cccc(C(F)(F)F)c1)S(=O)(=O)c1ccc2c(c1)CCN2C(C)=O	-1.4	6.5	20.5	4.1	7.0	47.5*	-0.2	3.3
O=C(NCc1cccnc1)c1ccc(-c2ccc(F)c(F)c2)c2ccoc12	19.7	-7.3	28.3	-7.3	11.2	67.7*	3.3	49.5*
c1ccc2c(c1)[nH]c1c(N3CCC4(CC3)OCCO4)ncnc12	7.9	1.9	x	x	4.0	x	x	x
CC1=NN(c2cccc(F)c2)C(=O)/C1=C/c1ccc(N(C)C)cc1	3.9	2.1	32.4	-10.2	-9.1	11.3	x	x
C=C(C(=O)c1ccccc1)C(C)C(=C)C(=O)c1ccccc1	21.2	41.0	46.8	-0.7	17.2	57.6*	47.1*	86.8*
c1cncc(CNc2ncnc3ccc(-c4ccoc4)cc23)c1	20.6	57.2	25.1	-2.5	58.0	38.0*	6.5	17.0
COC(=O)[C@]12C[C@H](CC(=O)NCc3cccs3)C(=O)N(CCc3ccc(OC)c(OC)c3)C1=C[C@H](C(C)(C)C)O[C@@H]2C	x	x	10.0	3.3	x	11.7	x	x

Screens as filed in PubChem.
